# Reference: PubChem BioAssay AID485284 (NMMLSC, 2010)
# Measured potencies and affinities stand elsewhere.
# Experiment: inhibitors of CD8+ T cell–vesicle binding, dose response, mouse 2C CD8+ T cells, flow cytometry (AID 485284);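 also: drosophila derived vesicles carrying Ld MHC with QL9 peptide plus B7-1 and ICAM-1; vesicle binding seen as anti-B7-1 PE fluorescence on CD8 gated cells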
# Conditions: 2C mouse CD8+ T cell-exosome binding; at 45 µM (top of the series)
row,Structure (SMILES),"binding remaining, % of control [%]"
1,CC(C)(O)C(=O)Nc1ccc([N+](=O)[O-])c(C(F)(F)F)c1,166
2,COc1ccc2c3c1OC1[C@H](O)CCC4[C@@H](C2)N(C)CC[C@]314 (stereo partly specified),230
3,COC(=O)C1=C(c2ccc(F)cc2F)C[C@@H]2CC[C@H]1N2C(=O)NCCNC(C)=O,107
4,O=C(Nc1ccc(Cl)cc1)O/N=C(\c1ccccc1)c1ccccn1,85.8
5,Cc1sc2ncnc(NCC(C)(C)N3CCOCC3)c2c1C,133
6,COC(=O)C1=C(c2c(C)noc2C)C[C@@H]2CC[C@H]1N2C(=O)NCCOc1ccccc1Cl,124
